# Assay results published in PubChem BioAssay (NCATS).
# Where “and” joins values, the source holds several entries; their conditions need not be identical. Equal entries are not always repeated. Results filed as inconclusive are left out. Entries that show only a call come without a potency. Calls of active or inactive are those of the source. Unless noted, calls follow the shape of the dose curve; as a rule, active = well fitted curve in the direction sought with a large enough effect; inconclusive = small, poorly fitted or top-dose-only effect, or another doubt; inactive = no such curve, though single readings can be large; an effect the other way counts as inactive or inconclusive.
# How the values were obtained:
# [1] = molecular target: Glucagon-like peptide 1 receptor (Homo sapiens) (UniProt P43220); experiment: qHTS of GLP-1 Receptor Agonists: LOPAC Validation (AID 624148);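 also: luminescence from a luciferase reporter switched on by cAMP; higher luminescence signal means agonism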
# Chain of Glucagon-like peptide 1 receptor (Homo sapiens) (P43220 whole entry, looked up): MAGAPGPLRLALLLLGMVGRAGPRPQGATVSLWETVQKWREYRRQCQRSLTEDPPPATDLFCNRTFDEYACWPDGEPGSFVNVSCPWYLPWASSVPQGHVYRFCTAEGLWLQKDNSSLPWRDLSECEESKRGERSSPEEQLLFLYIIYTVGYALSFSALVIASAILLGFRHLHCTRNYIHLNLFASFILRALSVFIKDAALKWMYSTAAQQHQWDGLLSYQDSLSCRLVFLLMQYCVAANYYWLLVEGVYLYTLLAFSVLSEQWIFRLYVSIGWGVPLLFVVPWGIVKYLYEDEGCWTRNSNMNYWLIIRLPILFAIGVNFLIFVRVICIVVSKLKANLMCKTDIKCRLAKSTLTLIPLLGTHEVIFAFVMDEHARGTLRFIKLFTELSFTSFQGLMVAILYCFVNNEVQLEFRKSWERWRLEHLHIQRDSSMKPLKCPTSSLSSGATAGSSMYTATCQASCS
# Summary of the method: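 Agonism scored as increased luciferase luminescence driven by cAMP in HEK293 clones carrying GLP-1R. Cells settled 12 hours, received compound for 4-6 hr at 37 deg C, 5% CO2, and were read after 12 min detection reagent at RT.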
# [2] = qHTS of Nrf2 Activators: LOPAC Validation (AID 624149)
# Summary of the method: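 AREc32_Fluc cells, 1000/well, OPTI-MEM + 5% FBS, o/n 37 deg C 5% CO2; compound pin-transfer, 24 hr 37 deg C; Steady-Glo 30 min RT, luminescence read.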
# [3] = HTS Assay for Allosteric Antagonists of the Human D2 Dopamine Receptor: Hit Validation in HTRF (AID 624455)
# Summary of the method: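 HTRF read-out; cells stably expressing D1 receptor; hits scored for inhibition of D1-mediated response. Primary screen: calcium flux, force-coupled inducible Hek293 Trex D2 line, antagonism vs EC80 dopamine.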
# [4] = qHTS assay for small molecule agonists of the antioxidant response element (ARE) signaling pathway (AID 651741; active = well fitted activation curve with a large enough effect in the signal ratio; the % refers to the signal ratio; also: potency is read from the fitted curve at half-maximal effect)
# Summary of the method: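 Agonist activity is measured as ARE-driven beta-lactamase expression in a stable HepG2 reporter line, using 16 h compound treatment at 37 C and a FRET substrate fluorescence readout after 2 h.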
# [5] = qHTS assay for small molecule activators of the p53 signaling pathway (AID 651743; active = well fitted activation curve with a large enough effect in the signal ratio, not every such curve was filed as active; the % refers to the signal ratio; also: series mostly up to about 92 µM); details: HCT-116 p53RE-bla, beta-lactamase FRET ratio, 16 h; active compounds read high
# Summary of the method: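 A beta-lactamase reporter under p53 response element control, stably carried by HCT-116 cells, reported pathway activation. Test compounds were applied for 16 hours at 37 C, and fluorescence was measured 2 hours after adding the B/G FRET substrate.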
# [6] = qHTS assay for small molecule activators of the nuclear factor-kappa B (NF-kB) signaling pathway (AID 651749; active = well fitted activation curve with a large enough effect in the signal ratio; the % refers to the signal ratio; also: series mostly up to about 77 µM); details: NF-kB-bla ME-180 cells, beta-lactamase FRET ratio, 16 h; activation: active compounds read high
# Summary of the method: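 FRET-based beta-lactamase detection in ME-180 cells reports NF-kB response-element-driven transcription following overnight (16 hr) compound treatment.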
# [7] = molecular target: Tumor necrosis factor (Homo sapiens) (UniProt P01375); experiment: qHTS assay to identify small molecules that stimulate Tumor Necrosis Factor-alpha (TNF-alpha) secretion (AID 651757; active = well fitted curve in the direction sought with a large enough effect in the signal ratio; the % refers to the signal ratio)
# Chain of Tumor necrosis factor (Homo sapiens) (P01375 whole entry, looked up): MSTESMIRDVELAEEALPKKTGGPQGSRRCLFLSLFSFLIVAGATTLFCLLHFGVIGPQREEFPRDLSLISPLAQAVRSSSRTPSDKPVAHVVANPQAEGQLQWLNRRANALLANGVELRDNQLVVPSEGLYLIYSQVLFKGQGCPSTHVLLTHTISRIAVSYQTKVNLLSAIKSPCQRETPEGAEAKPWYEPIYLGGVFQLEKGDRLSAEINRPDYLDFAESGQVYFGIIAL
# Summary of the method: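 THP-1 cells, 3000/well; compound 17 hrs, 37 C; add cryptate/XL665 anti-TNF-alpha antibody pair; 3 hr RT; TR-FRET (HTRF) read of secreted TNF-alpha. Quantitative HTS format.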
# [8] = qHTS assay for environmental chemicals that activate the Aryl hydrocarbon Receptor (AhR) signaling pathway (AID 651777); details: 1A2-DRE human hepatoma cells, luciferase, 24 h; active compounds read high; also: nearly all actives have a fitted effect of over 15% in size
# Summary of the method: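 Following a 24 hr incubation with test chemicals at 37 C and 5% CO2, 1A2-DRE human hepatoma cells received One-Glo reagent; after 30 min at room temperature, luciferase output reflected CYP1A2 induction via AhR.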
# [9] = molecular target: Peroxisome proliferator-activated receptor alpha (Homo sapiens) (UniProt Q07869); experiment: qHTS assay for small molecule agonists of the peroxisome proliferator-activated receptor alpha (PPARalpha) signaling pathway (AID 651778); details: PathHunter PPARalpha complementation, chemiluminescence, 6 h; active compounds read high
# Chain of Peroxisome proliferator-activated receptor alpha (Homo sapiens) (Q07869 whole entry, looked up): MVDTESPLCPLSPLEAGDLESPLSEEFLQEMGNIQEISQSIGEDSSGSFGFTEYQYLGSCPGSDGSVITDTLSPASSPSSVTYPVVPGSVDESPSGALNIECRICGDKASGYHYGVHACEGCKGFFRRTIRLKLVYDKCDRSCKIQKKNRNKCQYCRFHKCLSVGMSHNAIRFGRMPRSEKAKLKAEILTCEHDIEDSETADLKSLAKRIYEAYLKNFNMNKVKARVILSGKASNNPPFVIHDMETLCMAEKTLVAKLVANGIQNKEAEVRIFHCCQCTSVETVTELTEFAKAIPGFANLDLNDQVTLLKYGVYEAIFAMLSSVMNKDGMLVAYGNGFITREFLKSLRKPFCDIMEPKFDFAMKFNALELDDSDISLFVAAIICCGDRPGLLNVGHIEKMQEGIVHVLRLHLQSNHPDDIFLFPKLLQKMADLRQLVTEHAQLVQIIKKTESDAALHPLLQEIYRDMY
# Summary of the method: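 Chemiluminescence from complemented enzyme reported PPARalpha activation in cells after 6 hr of compound treatment at 37 C. The detection reagent was incubated for 60 min at room temperature, and compounds were scored as agonists.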
# [10] = qHTS assay for small molecule disruptors of the mitochondrial membrane potential - 1 hr assay (AID 651754; calls by dose curve; also: nearly all actives have a fitted effect of over 35% in size)
# Summary of the method: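 Read-out: dye fluorescence at 490 nm ex/535 nm em (monomers) and 540 nm ex/590 nm em (aggregates) in HepG2 cells. Compound exposure 1 hr at 37C, followed by 30 min dye loading.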
# [11] = qHTS assay for small molecule disruptors of the mitochondrial membrane potential - 5 hr assay (AID 651755; calls by dose curve; also: nearly all actives have a fitted effect of over 40% in size)
# Summary of the method: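 Membrane-potential dye readout: red aggregate (540 ex/590 em) versus green monomer (490 ex/535 em) fluorescence after 30 min dye loading, following 5 hr compound exposure at 37C of overnight-plated HepG2 cells.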
# [12] = qHTS assay to identify small molecules that stimulate interleukin-8 (IL-8) secretion (AID 651758; active = well fitted activation curve with a large enough effect in the signal ratio; the % refers to the signal ratio)
# Summary of the method: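 Secreted IL-8 measured homogeneously by TR-FRET (two labelled anti-IL-8 antibodies, 1-3 h at room temperature) after a 16 h, 37 C compound treatment of THP-1 cells at 2000 cells/well.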
smiles,measurement,setting,value
N=c1c[n+](N2CCOCC2)[n-]o1,outcome,[1],inactive
same,outcome,[2],inactive
CC(C)(C)c1onc(OCP(=O)(O)O)c1CC(N)C(=O)O (configuration not stated),outcome,[1],inactive
same,outcome,[2],inactive
CCN(CC)CCNC(=O)c1cc(Cl)c(N)cc1OC,outcome,[1],inactive
same,outcome,[2],inactive
Nc1ncnc2c1ncn2[C@@H]1O[C@H](CO)[C@@H](O)[C@H]1O,outcome,[1],inactive
same,outcome,[2],inactive
OCCN1CCN(CCCN2c3ccccc3Sc3ccc(Cl)cc32)CC1,outcome,[1],inactive
same,outcome,[2],inactive
CC(C)C(=O)c1c(C(C)C)nn2ccccc12,outcome,[1],inactive
same,outcome,[2],inactive
CNCCCC1c2ccccc2C=Cc2ccccc21,outcome,[1],inactive
same,outcome,[2],inactive
CSc1ccc2c(c1)N(CCC1CCCCN1C)c1ccccc1S2 (configuration not stated),outcome,[1],inactive
same,outcome,[2],inactive
CC(=O)OCC(=O)[C@@]1(O)CC[C@H]2[C@@H]3CCC4=CC(=O)CC[C@]4(C)[C@H]3C(=O)C[C@@]21C,outcome,[1],inactive
same,outcome,[2],inactive
same,outcome,[3],inactive
CN(C)CC[C@@H](c1ccc(Cl)cc1)c1ccccn1,outcome,[1],inactive
same,outcome,[2],inactive
C=Cc1c(C)c2cc3[nH]c(cc4nc(cc5nc(cc1[nH]2)C(C)=C5CCC(=O)O)C(CCC(=O)O)=C4C)c(C)c3C=C,outcome,[1],inactive
same,outcome,[2],inactive
CNCCC(Oc1ccc(C(F)(F)F)cc1)c1ccccc1 (configuration not stated),outcome,[1],inactive
same,outcome,[2],inactive
CC(CN(C)C)CN1c2ccccc2CCc2ccccc21 (configuration not stated),outcome,[1],inactive
same,outcome,[2],inactive
same,outcome,[3],inactive
C[C@]12C[C@H](O)[C@H]3[C@@H](CCC4=CC(=O)CC[C@@]43C)[C@@H]1CC[C@@H]2C(=O)CO,outcome,[1],inactive
same,outcome,[2],inactive
same,Potency,[4],inactive
same,activation,[5],-3.81% (inactive) and -1.82% (inactive)
same,activation,[6],-1.35% (inactive) and 0.404% (inactive)
same,outcome,[7],inactive
same,activation,[8],-0.656% (inactive) and -0.0877% (inactive)
same,max response,[9],-1.77% (inactive) and -2.82% (inactive)
NC(N)=NCCC[C@H](N)C(=O)O,outcome,[1],inactive
same,outcome,[2],inactive
CCN(CC)CCOC(=O)C1(C2CCCCC2)CCCCC1,outcome,[1],inactive
same,outcome,[2],inactive
CC1=C(CC(=O)O)c2cc(F)ccc2/C1=C\c1ccc(S(C)=O)cc1 (configuration not stated),outcome,[1],inactive
same,outcome,[2],inactive
CCN(CC)CCCC(C)Nc1c2ccc(Cl)cc2nc2ccc(OC)cc12 (configuration not stated),outcome,[1],inactive
same,outcome,[2],inactive
CCCn1cnc2c1c(=O)n(CCCCC(C)=O)c(=O)n2C,outcome,[1],inactive
same,outcome,[2],inactive
CC[C@H]1CN2CCc3cc(OC)c(OC)cc3[C@@H]2C[C@@H]1C[C@H]1NCCc2cc(OC)c(OC)cc21,outcome,[1],inactive
same,outcome,[2],inactive
CC(C)(C)[C@]1(O)CCN2C[C@H]3c4ccccc4CCc4cccc(c43)[C@@H]2C1,outcome,[1],inactive
same,outcome,[2],inactive
Cc1cc(N)c2ccccc2[n+]1CCCCCCCCCC[n+]1c(C)cc(N)c2ccccc21,outcome,[1],inactive
same,outcome,[2],inactive
NC1CCN(c2cccc(Cl)n2)CC1,outcome,[1],inactive
same,outcome,[2],inactive
CC1=C(/C=C/C(C)=C/C=C/C(C)=C/C(=O)O)C(C)(C)CCC1,outcome,[1],inactive
same,outcome,[2],inactive
same,Potency,[4],54.5 µM (active)
same,activation,[5],1.97% (inactive) and 6.17% (inactive)
same,activation,[6],-2.87% (inactive) and -2.33% (inactive)
same,activation,[8],4.57% (inactive) and 7.11% (inactive)
same,max response,[9],-0.0468% (inactive) and 3.03% (inactive)
CCCCCCCCCCCCCCCC(=O)NCCO,outcome,[1],inactive
same,outcome,[2],inactive
OCc1cc(C(O)CNCCCCCCOCCCCc2ccccc2)ccc1O (configuration not stated),outcome,[1],inactive
same,outcome,[2],inactive
C#CCN(C)Cc1ccccc1,outcome,[1],inactive
same,outcome,[2],inactive
CSc1ccc2c(c1)C(N1CCN(C)CC1)Cc1ccccc1S2 (configuration not stated),outcome,[1],inactive
same,outcome,[2],inactive
C[C@](N)(Cc1ccc(O)cc1)C(=O)O,outcome,[1],inactive
same,outcome,[2],inactive
CN1CCN(C2Cc3ccccc3Sc3ccc(Cl)cc32)CC1 (configuration not stated),outcome,[1],inactive
same,outcome,[2],inactive
CN(C)CCC=C1c2ccccc2CCc2ccccc21,outcome,[1],inactive
same,outcome,[2],inactive
same,Potency,[4],inactive
same,activation,[5],-8.64% (inactive) and -6.53% (inactive)
same,outcome,[7],inactive
same,activation,[8],-1.66% (inactive) and 0.429% (inactive)
same,max response,[9],-4.24% (inactive) and -3.42% (inactive)
CC(C)(C(=O)O)c1ccc(C(O)CCCN2CCC(C(O)(c3ccccc3)c3ccccc3)CC2)cc1 (configuration not stated),outcome,[1],inactive
same,outcome,[2],inactive
O=C1N=C(O)CN1/N=C/c1ccc(-c2ccc([N+](=O)[O-])cc2)o1,outcome,[1],inactive
same,outcome,[2],inactive
CC1=C(CC(=O)O)c2cc(F)ccc2/C1=C\c1ccc(S(C)(=O)=O)cc1,outcome,[1],inactive
same,outcome,[2],inactive
same,outcome,[3],inactive
Nc1cc(=O)[nH]c(N)n1,outcome,[1],inactive
same,outcome,[2],inactive
COCCOC(=O)C1=C(C)NC(C)=C(C(=O)OC/C=C/c2ccccc2)C1c1cccc([N+](=O)[O-])c1 (configuration not stated),outcome,[1],inactive
same,outcome,[2],inactive
CCN(CC)C(C)CN1c2ccccc2Sc2ccccc21 (configuration not stated),outcome,[1],inactive
same,outcome,[2],inactive
CC(C(O)c1ccc(O)cc1)N1CCC(Cc2ccccc2)CC1 (configuration not stated),outcome,[1],inactive
same,outcome,[2],inactive
same,outcome,[3],inactive
CC(O)COc1ccccc1 (configuration not stated),Potency,[4],inactive
same,activation,[5],2.15% (inactive)
same,activation,[6],-2.71% (inactive)
same,activation,[8],1.38% (inactive)
same,max response,[9],-0.783% (inactive)
CCCc1c(OCCCCc2nn[nH]n2)ccc(C(C)=O)c1O,activation,[5],16.1% (inactive)
same,activation,[6],-0.919% (inactive)
same,max response,[9],11.9% (inactive)
COC(=O)C1=C(C)NC(C)=C(C(=O)OC)C1c1ccccc1[N+](=O)[O-],outcome,[1],inactive
same,outcome,[2],inactive
same,activation,[5],-2.95% (inactive)
same,Potency,[10],inactive
same,Potency,[11],inactive
same,outcome,[12],inactive
same,activation,[8],3.95% (inactive)
same,max response,[9],-2.24% (inactive)
